Results reported in the supplement of paper PMC10849652.
Targets with a hit are over-represented here; the source holds about 7,900 in all. About 0.6% of all pairs of compound and target were hits. A number with no mark means an inactive call.

Tests used:
Test in all cases: log2 fold change, soluble protein after heating vs DMSO (PISA); higher = thermal stabilisation; K562 cells, 10 uM, 30 min; active = over 0.2 and 3.5 SD of the protein, either way, in both replicates (recomputed)
[1] = compound: CC1=C(C=C(C=C1)NC(=O)C2=CC(=CC=C2)C(C)(C)C#N)NC3=CC4=C(C=C3)N=CN(C4=O)C
Summary of the method: (§1)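 For each measurement, 10 μM compound was applied for 30 min to K562 cells at 2×10^6 cells/mL. Aliquots were heated for 3 min across 48°C-58°C, pooled, and extracted in PBS with 0.5% NP-40 at 4°C; the supernatant after 21,000xg for 90 min was soluble protein. This was quantified by TMTpro 16plex LC-MS/MS with channel sums equalised, and thermal stability was reported relative to control samples from duplicates, on a log2 fold-change scale.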

[2] = compound: CC1=C(C=C(C=C1)NC(=O)C2=CC(=CC=C2)N(C)C)NC(=O)C3=CC=C(C=C3)O
Summary of the method: as §1

[3] = compound: CC1=CC=C(C=C1)SC2=C3C=C(SC3=CN=C2)C(=O)N
Summary of the method: as §1

[4] = compound: CC1=NC(=CC=C1)C2=C(N=C(N2)C(C)(C)C)C3=CC4=NC=CN=C4C=C3
Summary of the method: as §1

Nexturastat A = compound: CCCCN(Cc1ccc(C(=O)NO)cc1)C(=O)Nc1ccccc1 [Nexturastat A]
Summary of the method: as §1

vemurafenib = compound: CCCS(=O)(=O)Nc1ccc(F)c(C(=O)c2c[nH]c3ncc(-c4ccc(Cl)cc4)cc23)c1F [vemurafenib]
Summary of the method: as §1

[5] = compound: CCCS(=O)(=O)Nc1ccc(F)c(C(=O)c2c[nH]c3ncc(Cl)cc23)c1F
Summary of the method: as §1

[6] = compound: CCCc1cc(C)[nH]c(=O)c1CNC(=O)c1cc(-c2ccnc(N3CCN(C)CC3)c2)cc2c1cnn2C(C)C
Summary of the method: as §1

givinostat = compound: CCN(CC)Cc1ccc2cc(COC(=O)Nc3ccc(C(=O)NO)cc3)ccc2c1 [givinostat]
Summary of the method: as §1

barasertib = compound: CCN(CCCOc1ccc2c(Nc3cc(CC(=O)Nc4cccc(F)c4)[nH]n3)ncnc2c1)CCOP(=O)(O)O [barasertib]
Summary of the method: as §1

[7] = compound: CC[C@@H]1C(=O)N(C)c2cnc(Nc3ccc(C(=O)NC4CCN(C)CC4)cc3OC)nc2N1C1CCCC1
Summary of the method: as §1

volasertib = compound: CC[C@@H]1C(=O)N(C)c2cnc(Nc3ccc(C(=O)N[C@H]4CC[C@H](N5CCN(CC6CC6)CC5)CC4)cc3OC)nc2N1C(C)C [volasertib]
Summary of the method: as §1

[8] = compound: CC[C@H](C)N1C=C(C2=C(C=C(C=C21)C3=CN=C(C=C3)N4CCNCC4)C(=O)NCC5=C(C=C(NC5=O)C)C)C
Summary of the method: as §1

epoxomicin = compound: CC[C@H](C)[C@@H](C(=O)N[C@@H]([C@@H](C)O)C(=O)N[C@@H](CC(C)C)C(=O)[C@]1(CO1)C)NC(=O)[C@H]([C@@H](C)CC)N(C)C(=O)C [epoxomicin]
Summary of the method: as §1

[9] = compound: CCn1c(C(=O)N(C2CC2)C2CC2)cc2c3c(ncn3C)c(Nc3cc(C)n(C)n3)nc21
Summary of the method: as §1

[10] = compound: CCn1cc(-c2ccnc3[nH]c(-c4cccc(CN(C)C)c4)cc23)c(-c2ccc(NC(=O)N(C)C)cc2)n1
Summary of the method: as §1

[11] = compound: CN(C)CC(=O)Nc1ccc2[nH]c(=O)c3ccccc3c2c1
Summary of the method: as §1

rosiglitazone = compound: CN(CCOC1=CC=C(C=C1)C[C@H]2C(=O)NC(=O)S2)C3=CC=CC=N3 (racemic) [rosiglitazone]
Summary of the method: as §1

[12] = compound: CN1C2=C(C3=C1C(=O)N(N=C3)CC4=CC(=CC=C4)N)SC(=C2)S(=O)C
Summary of the method: as §1

[13] = compound: CN1CCC(CNc2ccc3ncc(-c4cccc(OC(F)(F)F)c4)n3n2)CC1
Summary of the method: as §1

Sequence of UniProt O00233 (O00233 whole entry, looked up): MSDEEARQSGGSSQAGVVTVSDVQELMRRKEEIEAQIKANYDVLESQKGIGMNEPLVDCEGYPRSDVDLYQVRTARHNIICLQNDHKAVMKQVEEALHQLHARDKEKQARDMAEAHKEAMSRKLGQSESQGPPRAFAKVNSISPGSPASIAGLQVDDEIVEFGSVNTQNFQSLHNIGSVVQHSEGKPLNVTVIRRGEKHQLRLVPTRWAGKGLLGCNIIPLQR
Sequence of UniProt Q8N4L2 (Q8N4L2 whole entry, looked up): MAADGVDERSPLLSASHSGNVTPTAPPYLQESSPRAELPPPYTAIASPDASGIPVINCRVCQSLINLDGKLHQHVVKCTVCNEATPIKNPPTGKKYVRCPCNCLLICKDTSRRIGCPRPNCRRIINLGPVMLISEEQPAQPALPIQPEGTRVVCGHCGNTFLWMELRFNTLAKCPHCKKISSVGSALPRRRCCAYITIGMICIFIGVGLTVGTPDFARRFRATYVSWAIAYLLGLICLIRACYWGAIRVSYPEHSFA
Sequence of UniProt P48556 (P48556 whole entry, looked up): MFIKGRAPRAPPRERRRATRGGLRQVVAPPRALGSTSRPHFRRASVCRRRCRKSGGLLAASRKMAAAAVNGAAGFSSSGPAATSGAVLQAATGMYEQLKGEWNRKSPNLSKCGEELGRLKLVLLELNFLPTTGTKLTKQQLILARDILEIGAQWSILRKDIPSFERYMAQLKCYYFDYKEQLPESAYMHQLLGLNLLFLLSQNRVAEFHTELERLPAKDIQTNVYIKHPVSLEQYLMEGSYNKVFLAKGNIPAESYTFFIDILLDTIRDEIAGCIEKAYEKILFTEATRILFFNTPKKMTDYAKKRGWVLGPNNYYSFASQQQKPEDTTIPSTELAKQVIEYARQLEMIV
Sequence of UniProt Q6L8Q7 (Q6L8Q7 whole entry, looked up): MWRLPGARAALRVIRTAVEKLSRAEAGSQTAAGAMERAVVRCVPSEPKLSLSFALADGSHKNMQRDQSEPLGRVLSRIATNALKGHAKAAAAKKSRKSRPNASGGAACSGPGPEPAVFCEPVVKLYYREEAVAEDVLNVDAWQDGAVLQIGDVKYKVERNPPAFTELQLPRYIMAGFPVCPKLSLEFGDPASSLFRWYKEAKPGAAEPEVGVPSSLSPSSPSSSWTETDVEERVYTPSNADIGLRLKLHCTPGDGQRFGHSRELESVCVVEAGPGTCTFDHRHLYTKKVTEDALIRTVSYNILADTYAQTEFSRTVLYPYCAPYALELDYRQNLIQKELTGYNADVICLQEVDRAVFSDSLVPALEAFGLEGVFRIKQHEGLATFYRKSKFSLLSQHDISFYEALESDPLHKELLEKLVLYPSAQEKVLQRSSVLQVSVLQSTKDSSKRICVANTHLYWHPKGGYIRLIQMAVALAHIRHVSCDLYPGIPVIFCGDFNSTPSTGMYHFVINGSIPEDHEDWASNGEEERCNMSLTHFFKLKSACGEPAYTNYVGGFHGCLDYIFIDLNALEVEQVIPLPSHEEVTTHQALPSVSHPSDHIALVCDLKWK
Sequence of UniProt Q9Y5Y5 (Q9Y5Y5 whole entry, looked up): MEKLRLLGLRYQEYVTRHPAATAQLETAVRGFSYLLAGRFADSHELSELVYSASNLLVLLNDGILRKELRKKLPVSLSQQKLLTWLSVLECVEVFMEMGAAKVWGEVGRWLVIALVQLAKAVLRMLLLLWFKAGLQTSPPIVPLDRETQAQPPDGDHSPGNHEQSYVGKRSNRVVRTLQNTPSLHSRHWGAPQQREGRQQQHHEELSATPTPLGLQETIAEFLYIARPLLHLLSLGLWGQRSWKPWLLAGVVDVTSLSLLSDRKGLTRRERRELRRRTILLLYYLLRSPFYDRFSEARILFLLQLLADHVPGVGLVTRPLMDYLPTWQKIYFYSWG
Sequence of UniProt Q15172 (Q15172 whole entry, looked up): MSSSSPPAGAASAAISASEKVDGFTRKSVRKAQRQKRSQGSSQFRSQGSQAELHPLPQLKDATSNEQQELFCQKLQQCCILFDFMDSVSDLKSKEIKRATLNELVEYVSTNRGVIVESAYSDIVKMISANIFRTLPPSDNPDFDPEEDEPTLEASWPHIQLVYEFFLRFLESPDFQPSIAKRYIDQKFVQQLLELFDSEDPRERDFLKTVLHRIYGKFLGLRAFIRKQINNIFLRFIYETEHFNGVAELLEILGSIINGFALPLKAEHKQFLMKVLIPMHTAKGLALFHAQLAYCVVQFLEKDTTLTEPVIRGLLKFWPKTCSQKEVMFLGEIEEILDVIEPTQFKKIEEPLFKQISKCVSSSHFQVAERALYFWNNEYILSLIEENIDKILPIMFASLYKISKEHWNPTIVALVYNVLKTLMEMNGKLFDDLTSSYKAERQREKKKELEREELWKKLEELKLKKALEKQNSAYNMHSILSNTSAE
Sequence of UniProt Q86TP1 (Q86TP1 whole entry, looked up): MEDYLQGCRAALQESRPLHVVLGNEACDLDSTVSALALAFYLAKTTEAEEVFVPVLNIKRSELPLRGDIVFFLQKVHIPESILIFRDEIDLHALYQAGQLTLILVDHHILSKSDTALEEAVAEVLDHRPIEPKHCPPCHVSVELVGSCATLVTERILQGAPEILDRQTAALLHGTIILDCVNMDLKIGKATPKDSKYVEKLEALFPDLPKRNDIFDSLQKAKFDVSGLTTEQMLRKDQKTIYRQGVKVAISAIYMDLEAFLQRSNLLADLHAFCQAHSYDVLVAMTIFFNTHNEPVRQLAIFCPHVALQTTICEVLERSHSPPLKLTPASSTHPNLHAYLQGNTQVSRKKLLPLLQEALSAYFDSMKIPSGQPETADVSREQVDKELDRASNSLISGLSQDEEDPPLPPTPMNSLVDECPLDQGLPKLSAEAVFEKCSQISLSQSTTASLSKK
Sequence of UniProt Q99460 (Q99460 whole entry, looked up): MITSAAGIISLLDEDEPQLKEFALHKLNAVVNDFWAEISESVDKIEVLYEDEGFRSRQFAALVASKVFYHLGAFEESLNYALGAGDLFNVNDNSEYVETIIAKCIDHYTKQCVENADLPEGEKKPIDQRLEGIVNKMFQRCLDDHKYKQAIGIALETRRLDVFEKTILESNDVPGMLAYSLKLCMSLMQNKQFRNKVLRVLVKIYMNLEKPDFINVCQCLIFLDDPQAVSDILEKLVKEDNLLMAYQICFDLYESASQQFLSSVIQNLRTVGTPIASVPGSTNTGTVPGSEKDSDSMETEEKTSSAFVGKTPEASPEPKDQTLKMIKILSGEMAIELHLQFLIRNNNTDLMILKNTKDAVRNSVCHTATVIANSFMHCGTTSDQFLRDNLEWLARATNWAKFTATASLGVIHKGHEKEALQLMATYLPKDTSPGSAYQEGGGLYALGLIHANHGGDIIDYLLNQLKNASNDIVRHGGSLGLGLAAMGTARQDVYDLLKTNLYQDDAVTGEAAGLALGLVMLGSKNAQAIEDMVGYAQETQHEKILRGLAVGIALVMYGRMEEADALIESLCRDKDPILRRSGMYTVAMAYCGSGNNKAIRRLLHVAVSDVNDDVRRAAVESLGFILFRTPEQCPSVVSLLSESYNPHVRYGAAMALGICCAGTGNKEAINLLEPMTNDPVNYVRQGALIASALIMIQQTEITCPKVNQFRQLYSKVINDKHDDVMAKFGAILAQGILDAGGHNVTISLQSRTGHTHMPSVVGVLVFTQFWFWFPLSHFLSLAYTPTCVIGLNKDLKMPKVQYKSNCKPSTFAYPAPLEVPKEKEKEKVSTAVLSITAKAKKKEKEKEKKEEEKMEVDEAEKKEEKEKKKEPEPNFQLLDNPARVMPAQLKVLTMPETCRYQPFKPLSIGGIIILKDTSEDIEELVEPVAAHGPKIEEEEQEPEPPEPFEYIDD
Sequence of UniProt O60925 (O60925 whole entry, looked up): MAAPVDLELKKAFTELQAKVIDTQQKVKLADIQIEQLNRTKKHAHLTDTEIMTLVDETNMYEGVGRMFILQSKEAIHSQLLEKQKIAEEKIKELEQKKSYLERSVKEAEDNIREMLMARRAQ
Sequence of UniProt Q15054 (Q15054 whole entry, looked up): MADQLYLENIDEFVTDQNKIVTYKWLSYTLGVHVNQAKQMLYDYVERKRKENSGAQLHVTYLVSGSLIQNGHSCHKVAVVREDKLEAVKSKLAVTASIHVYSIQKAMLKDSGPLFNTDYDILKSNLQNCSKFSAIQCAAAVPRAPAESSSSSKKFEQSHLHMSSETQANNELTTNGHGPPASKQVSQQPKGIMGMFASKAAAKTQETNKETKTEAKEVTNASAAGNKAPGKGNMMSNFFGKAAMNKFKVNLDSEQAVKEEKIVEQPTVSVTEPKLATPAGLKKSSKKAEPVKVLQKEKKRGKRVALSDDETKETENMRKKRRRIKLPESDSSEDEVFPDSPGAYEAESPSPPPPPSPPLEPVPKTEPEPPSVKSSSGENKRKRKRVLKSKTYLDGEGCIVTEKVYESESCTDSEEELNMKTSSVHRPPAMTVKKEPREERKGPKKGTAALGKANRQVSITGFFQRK

| Target | log2 fold change [1] | log2 fold change [2] | log2 fold change [3] | log2 fold change [4] | log2 fold change (Nexturastat A) | log2 fold change (vemurafenib) | log2 fold change [5] | log2 fold change [6] | log2 fold change (givinostat) | log2 fold change (barasertib) | log2 fold change [7] | log2 fold change (volasertib) | log2 fold change [8] | log2 fold change (epoxomicin) | log2 fold change [9] | log2 fold change [10] | log2 fold change [11] | log2 fold change (rosiglitazone) | log2 fold change [12] | log2 fold change [13] |
| --- | --- | --- | --- | --- | --- | --- | --- | --- | --- | --- | --- | --- | --- | --- | --- | --- | --- | --- | --- | --- |
| PLEKHM2 (UniProt Q8IWE5) | 0.064 | 0.035 | 0.052 | -0.011 | -0.028 | 0.075 | 0.124 | 0.038 | 0.177 | 0.076 | -0.127 | -0.177 | 0.009 | 0.037 | -0.051 | -0.175 | 0.003 | 0.034 | -0.04 | -0.357 (active) |
| PKM (UniProt P14618) | -0.013 | -0.005 | 0.001 | 0.014 | -0.054 | -0.012 | -0.01 | -0.023 | 0 | -0.011 | 0.018 | 0.037 | -0.035 | 0.001 | -0.002 | -0.007 | -0.015 | 0.015 | 0.002 | -0.017 |
| POLR2B (UniProt P30876) | 0.009 | -0.044 | 0.041 | 0.016 | 0.054 | 0.006 | 0.041 | 0.005 | -0.005 | 0.008 | 0.064 | -0.128 | -0.018 | -0.008 | -0.046 | 0.023 | -0.015 | 0.037 | 0.03 | 0.031 |
| PRKCA (UniProt P17252) | -0.014 | -0.068 | -0.016 | 0.007 | 0.023 | -0.015 | 0.012 | -0.021 | -0.02 | 0.025 | 0.073 | -0.179 | 0.025 | -0.018 | -0.029 | 0 | 0.017 | 0.032 | -0.15 | -0.29 |
| PDE12 (UniProt Q6L8Q7) | 0.049 | 0.006 | 0.024 | 0.026 | -0.064 | -0.006 | 0.03 | -0.01 | -0.027 | 0.014 | -0.035 | -0.056 | -0.008 | 0.04 | 0.003 | -0.038 | 0.026 | 0.028 | -0.078 | -0.014 |
| PIP4P2 (UniProt Q8N4L2) | 0.107 | -0.03 | -0.006 | -0.002 | -0.092 | -0.013 | 0.041 | -0.045 | -0.067 | 0 | -0.092 | -0.054 | -0.07 | -0.192 | 0.053 | 0.004 | -0.018 | 0.008 | -0.016 | -0.375 (active) |
| PPP2R5A (UniProt Q15172) | -0.014 | -0.039 | 0.032 | 0.051 | -0.017 | 0.061 | 0.146 | -0.003 | 0.026 | 0.002 | -0.099 | -0.295 (active) | 0.097 | 0.067 | 0.012 | -0.046 | 0.072 | 0.112 | -0.049 | -0.305 (active) |
| PSMD8 (UniProt P48556) | 0.044 | 0.047 | -0.056 | -0.045 | 0.128 | -0.082 | -0.073 | 0.022 | -0.04 | -0.034 | 0.054 | 0.25 | -0.01 | -0.286 (active) | 0.022 | 0.039 | -0.037 | -0.048 | 0.035 | 0.016 |
| PFDN1 (UniProt O60925) | 0.039 | -0.131 | 0.089 | 0.041 | -0.071 | 0.172 | -0.019 | -0.016 | 0.004 | 0.002 | 0.044 | -0.009 | -0.004 | 0.183 | 0.02 | -0.019 | 0 | 0.003 | -0.119 | 0.113 |
| PEA15 isoform 2 (UniProt Q15121) | 0.004 | -0.039 | 0.042 | -0.008 | -0.071 | 0.002 | 0.122 | -0.003 | 0.003 | 0.082 | -0.078 | -0.162 | -0.018 | 0 | 0.083 | 0.022 | 0.004 | 0.025 | -0.002 | 0.039 |
| POLD3 (UniProt Q15054) | -0.131 | -0.055 | 0.03 | 0.007 | -0.115 | 0.082 | 0.049 | 0.065 | 0.018 | 0.006 | -0.147 | -0.101 | 0.008 | 0.126 | -0.071 | -0.037 | 0.067 | 0.513 | 0.051 | -0.118 |
| PEX16 isoform 2 (UniProt Q9Y5Y5) | 0.017 | 0.038 | 0.083 | 0.146 | -0.033 | 0.071 | 0.089 | -0.07 | 0.006 | -0.007 | -0.065 | -0.138 | -0.013 | -0.024 | -0.041 | 0.033 | 0.013 | 0.062 | -0.127 | -0.124 |
| PSMD1 (UniProt Q99460) | 0.06 | 0.021 | -0.001 | -0.011 | 0.055 | -0.041 | -0.049 | 0.05 | -0.046 | -0.036 | 0.042 | 0.146 | -0.001 | -0.278 | 0.015 | 0.028 | -0.005 | -0.026 | 0.043 | 0.059 |
| PSMD9 (UniProt O00233) | -0.012 | 0.018 | 0.021 | 0.012 | -0.068 | -0.014 | -0.021 | -0.016 | -0.004 | 0 | -0.011 | 0.086 | 0.004 | -0.04 | -0.009 | -0.137 | -0.01 | 0.002 | -0.034 | 0.127 |
| PRUNE1 (UniProt Q86TP1) | 0.056 | -0.014 | -0.005 | -0.028 | 0.161 | 0.129 | 0.036 | 0.022 | 0.056 | 0.105 | -0.083 | -0.417 (active) | 0.067 | 0.012 | -0.035 | -0.024 | -0.018 | 0.04 | -0.079 | -0.089 |
